# Measured values reported in PubChem BioAssay (NCI).
# This is part of a sample that, as a whole, favours compounds with a hit. Of some 83,000 tested, about 20% had one in any assay.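 The test compound was applied at a single concentration to cells in 96-well plates for 48 hours, and percent growth was recorded.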 Values without a mark were called inactive. The source made the active and inactive calls. The calls were made as follows: active = growth percent below 10; inactive = the rest.
# Assays:
# Assay in all cases: NCI-60 one-dose screen, 48 h (100 = growth as untreated, 0 = no growth, -100 = all killed)
# Conditions in all cases: 10 µM
# [1] = system: T-47D breast
# [2] = system: BT-549 breast
# [3] = system: MDA-MB-435 melanoma
# [4] = system: SW-620 colon
# [5] = system: MCF7 breast
# [6] = system: HCT-116 colon
# [7] = system: KM12 colon
# [8] = system: HCC-2998 colon
Structure (SMILES),growth [1],growth [2] [%],growth [3],growth [4],growth [5],growth [6],growth [7],growth [8]
Clc1cc(Cl)c(Cl)c(-c2nc(-c3cccnc3)cs2)c1,-7.29% (active),98.3,4.27% (active),46.2%,63.6%,40.2%,103%,
O=c1oc2c3ccc4cnccc4c3[nH]c2c2ccccc12,-8.53% (active),32.7,-69.8% (active),3.35% (active),-12.3% (active),-14.5% (active),28.2%,
COc1ccc(C2C=C(c3ccc(Cl)c(Cl)c3)N=C3SC(C)=CN32)cc1 (configuration not stated),68.3%,89.9,90.6%,91.4%,47.1%,,81.6%,108%
COc1cc(CSc2nc3ccc(Cl)cc3c(=O)n2Cc2ccccc2)cc(OC)c1OC,33.9%,21.7,1.84% (active),28.7%,14.3%,,23.7%,50.1%
COc1ccc(/C=C2\SC(=S)N(CCCN3CCOCC3)C2=O)c(OC)c1,71.2%,96.1,101%,105%,76%,,97.2%,109%
O=C1c2cc(Cl)ccc2-c2c(O)cc(Cl)cc21,63.9%,100,106%,82.7%,77%,,61%,105%
CCOc1nc(-c2ccccc2)cc2c(O)c(C(=O)NC(C)C)[nH]c(=O)c12,97.3%,147,105%,96.1%,98.9%,101%,106%,
CNCCCNCCCN1C(=O)c2ccc3c4c(ccc(c24)C1=O)C(=O)N(CCCNCc1ccccc1OC)C3=O,-30.3% (active),78.1,-58.6% (active),-19% (active),-51.7% (active),,-16.9% (active),-9.5% (active)
CCc1ccc(Nc2cc(C)nc3nc(C)nn23)cc1,-68.3% (active),40.7,-97.2% (active),-68.9% (active),-92% (active),,3.49% (active),-69.8% (active)
CC1(C)CC(OCCCC[P+](c2ccccc2)(c2ccccc2)c2ccccc2)CC(C)(C)N1O,-2.14% (active),17.3,-57.9% (active),2.74% (active),-1.61% (active),12.4%,-51.6% (active),
Cc1[nH]nc2c(=S)[nH]c(=O)[nH]c12,104%,98.1,102%,103%,94%,,107%,106%
CCCCCCCCCCCC(c1ccccc1)N(C)C (configuration not stated),99.7%,101,102%,95.4%,91.3%,94.4%,104%,
Cc1ccc(Cl)cc1Nc1nc(C(F)(F)F)ccc1C(=O)N/N=C/c1c(Cl)cccc1Cl,-10.9% (active),31,13.1%,3.99% (active),2.24% (active),12.7%,-15.9% (active),
Cc1c(C(=O)N[C@H](CO)Cc2ccccc2)[nH]c2ccc(Cl)cc2c1=O,89.9%,107,89.3%,101%,92.7%,,106%,94.4%
CC(C)C[C@H](NC(=O)Cn1ccc2ccccc2c1=O)B(O)O,39.6%,58.4,3.38% (active),42.8%,31.4%,,93.4%,72.2%
CCOC(=O)C1=C(Nc2ccc(OC)cc2)C(N)=NC1=N,47.5%,56.2,-43.1% (active),25.2%,13.7%,,30.2%,81%
C/C(=N/NC(=O)c1sc(=S)n(C)c1N)c1cc2cc(Cl)ccc2o1,80.4%,113,95.7%,44.3%,82.7%,103%,88.2%,
C/C(=N\NC(=O)c1sc(=S)n(C)c1N)c1cc2ccccc2o1,78.2%,87.2,41%,81.3%,34.8%,59.1%,21.5%,
COc1cc(-c2cc(-c3cc(OC)c(OC)c(OC)c3)nc3nc(N)[nH]c(=O)c23)ccc1Oc1ccnc2cc(Cl)ccc12,30.3%,34.9,-57.6% (active),19.6%,17.4%,,13.5%,56.9%
CC(=O)OC1Oc2ccccc2-c2oc(=O)c(-c3ccc(F)cc3)cc21 (configuration not stated),77.2%,80.6,51.5%,12.8%,63.2%,86.5%,89.9%,
CCCc1c(C)nc2scc(-c3ccc(Cl)cc3)n2c1=O,86.5%,98.3,108%,109%,95.2%,,98.2%,106%
O=S(=O)(O)C1(O)CCCCC1,85.7%,112,89.2%,81.5%,78%,,82.9%,110%
C/C(=N\NC(N)=S)C(C)(C)O,57.1%,104,96.9%,77.4%,27.1%,,99.7%,102%
O=C(N/N=C/c1ccccc1O)c1ccccc1,25.5%,60.4,56.7%,42.2%,3.31% (active),14.9%,35.4%,
Cc1noc(C)c1-c1ccc2nc(NC(=O)[C@H]3CCN(C#N)C3)cn2c1,54.8%,76.3,81.7%,83.6%,71.1%,,91.3%,90.4%
COc1ccc(C(=O)/C=C/c2cc(-c3ccc4c(c3)OCO4)n[nH]2)cc1OC,43.8%,,73.5%,36.4%,27.2%,18.4%,54.1%,91.3%
